Measurements as given in PubChem BioAssay (NCATS).
Inconclusive results are not listed. Active and inactive are the calls of the source. The call rests on the fitted dose curve; in most records, active means well fitted curve in the direction sought with a large enough effect; inconclusive means small, poorly fitted or top-dose-only effect, or another doubt; inactive means no such curve, though single readings can be large; an effect the other way counts as inactive or inconclusive.

What was measured:
[1] = qHTS of pediatric cancer cell lines to identify multiple opportunities for drug repurposing: Primary screen for control Hh wild type fibroblast cells (AID 1347106);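 further: a drop in luminescence marks cytotoxicity and a rise apparent proliferation; nearly all actives have a fitted effect of over 55% in size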
Method in brief: (§1)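 Viability after 48 h compound treatment at 37C, 500-1,000 cells/well, read as ATP luminescence with CellTiter-Glo. Primary screens used 11-point (MIPE, 0.78 nM-46 µM) or 8-point (NPC, 0.59 nM-46 µM) final concentrations; follow-up screens used 11-point dilutions.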

[2] = qHTS of pediatric cancer cell lines to identify multiple opportunities for drug repurposing: Primary screen for Rh30 cells (AID 1347107); further: nearly all actives have a fitted effect of over 75% in size
Method in brief: as §1

[3] = qHTS of pediatric cancer cell lines to identify multiple opportunities for drug repurposing: Primary screen for Rh41 cells (AID 1347108);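 further: luminescence drop marks cytotoxic hits; nearly all actives have a fitted effect of over 70% in size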
Method in brief: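 Primary screen of approved and investigational compounds on cells in growth media at 37 degrees C, 5% CO2. MIPE set at 11-point and NPC set at 8-point dilutions; viability scored by ATP-based luminescence at 48 hours.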

Measured: Potency
Further: series mostly up to about 46 µM.

O=C1OC2(c3ccccc31)c1cc(Br)c(O)c(Br)c1Oc1c2cc(Br)c(O)c1Br
inactive: all assays above

COc1cc([C@H]2Oc3cc([C@H]4Oc5cc(O)cc(O)c5C(=O)[C@@H]4O)ccc3O[C@@H]2CO)ccc1O
inactive: all assays above

Cc1cc2c(OCC(CNC(C)(C)C)OC(=O)c3ccccc3)cccc2[nH]1 (stereo unspecified)
inactive: all assays above

CC1=C(C(=O)O)N2C(=O)[C@@H](NC(=O)[C@H](N)c3ccccc3)[C@H]2SC1
inactive: all assays above

O=C(O)c1ccc(S(=O)(=O)N(Cl)Cl)cc1
inactive: all assays above

O=C1C(=O)c2ccccc2C(O)=C1C1CCC(c2ccc(Cl)cc2)CC1 (stereo unspecified)
inactive: all assays above

CCC1NC(=O)c2cc(S(N)(=O)=O)c(Cl)cc2N1 (stereo unspecified)
inactive: all assays above

O=S(=O)(O)c1ccc(O)cc1
inactive: all assays above

COc1cc(C(=O)NCc2ccc(OCCN(C)C)cc2)cc(OC)c1OC
inactive: all assays above

Cl/C(=C\n1cncn1)c1ccc(Cl)cc1Cl
inactive: all assays above

NCCNc1cccc2ccccc12
inactive: all assays above

O=C1c2cccc3c2[C@H](CCC3)CN1[C@@H]1CN2CCC1CC2
inactive: all assays above

CCCCC(CC)CN1CN(CC(CC)CCCC)CC(C)(N)C1 (stereo unspecified)
inactive: all assays above

COc1ccc(CN(CCN(C)C)c2ncccn2)cc1
inactive: all assays above

Cc1cccc(C)c1NC(=O)CN1CCCC1
inactive: all assays above

CCOc1cc(OCC)c(C(=O)CCC(=O)O)cc1OCC
inactive: all assays above

CCCCOC(=O)CC(CC(=O)OCCCC)(OC(C)=O)C(=O)OCCCC
inactive: all assays above

C#C[C@]1(O)CC[C@H]2[C@@H]3[C@H](C)CC4=C(CCC(=O)C4)[C@H]3CC[C@@]21C
inactive: all assays above

CCOC(=O)[C@H](CCc1ccccc1)N[C@@H](C)C(=O)N1[C@H](C(=O)O)C[C@@H]2CCC[C@@H]21
inactive: all assays above

NS(=O)(=O)Cc1noc2ccccc12
inactive: all assays above

C#C[C@]1(O)CC[C@H]2[C@@H]3CCC4=Cc5oncc5C[C@]4(C)[C@H]3CC[C@@]21C
inactive: all assays above

CCC(CC)(CC(=O)Nc1cccc(/C=C/c2nc(C3CCC3)cs2)c1)C(=O)O
inactive: all assays above

C[C@@H](O)[C@H]1C(=O)N2C(C(=O)O)=C([C@H]3CCCO3)S[C@H]12
inactive: all assays above

CC(C(=O)O)c1cccc(Oc2ccccc2)c1 (stereo unspecified)
inactive: all assays above

COc1cc(NS(=O)(=O)c2ccc(N)cc2)ncn1
inactive: all assays above

CCN1CCN(C(=O)N[C@@H](C(=O)N[C@@H]2C(=O)N3C(C(=O)O)=C(CSc4nnnn4C)CS[C@H]23)c2ccc(O)cc2)C(=O)C1=O
inactive: all assays above

O=C(c1ccc(F)cc1)C1CCN(CCn2c(=S)[nH]c3ccccc3c2=O)CC1
inactive: all assays above

Cc1nc(-c2ccc(Cl)cc2)oc1COC(C)(C)C(=O)O
inactive: all assays above

CC(C)Cn1cnc2c1c(=O)n(C)c(=O)n2C
inactive: all assays above

Cc1c(-c2ccccc2)oc2c(C(=O)OCCN3CCCCC3)cccc2c1=O
inactive: all assays above

CN(C)CCN1C(=O)c2ccccc2N(C)c2ccccc21
inactive: all assays above

CN1CCN(c2cc3c(cc2F)c(=O)c(C(=O)O)cn3-c2ccc(F)cc2)CC1
inactive: all assays above

CC(C)[C@@H]1CC[C@@H](C)CC1=O
inactive: all assays above

CC(=O)Oc1ccc(C)cc1
inactive: all assays above

NS(=O)(=O)c1cc(C(=O)O)cc(N2CCCC2)c1Oc1ccccc1
inactive: all assays above

COc1cc(O)c(C(=O)c2ccccc2)cc1S(=O)(=O)O
inactive: all assays above

CCNC(=O)NCc1cccc(Cl)c1
inactive: all assays above
